MRP reversal: MRP-mediated drug resistance reversal; differential viability (reversal), % at 10 µM; H69AR cells + 2 uM doxorubicin, CellTiter-Glo, 72 h; actives 0.04% (n = 85,000);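 active means viability drop by adding the cancer drug above about 55%, with treated viability meeting a 40% cutoff, limit read from the data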;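 further: viability without doxorubicin minus viability with 2 µM doxorubicin for each compound; larger differential means the compound sensitizes cells more to doxorubicin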
CYP2C19 inhib: human CYP2C19 inhibition. actives 21% (n = 96,000). AID 778. inhibition, % at 5 µM. CYP2C19 Supersomes, luciferin-H EGE luminescence, 30 min;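 active means CYP2C19 inhibition above a set limit at 5 µM in the primary screen, cut at about 50% in these data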;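 further: plate controls were negative control wells for no effect and 2.5 mM tranylcypromine positive control for full effect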
MRP1 act: MRP-1 activation. viability increase, % at 10 µM. actives 0.61% (n = 140,000). H69AR cells + doxorubicin, viability rescue, CellTiter-Glo;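 active means viability gain under doxorubicin at or above a set limit, the compound median plus 3 SD, cut at about 4.7% in these data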;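 further: MRP-1 overexpressing cells given doxorubicin 25 µM after compound pretreatment; 18-22 h compound pretreatment then 72 h with doxorubicin before readout; 0% = doxorubicin-only wells and 100% = vehicle-treated cells without doxorubicin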
CYP2C9 inh: inhibitors of human CYP2C9 | P11712 | CYP2C9 Supersomes, luciferin-H conversion, luminescence | inhibition, % at 5 µM | actives 20% (n = 96,000);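 active means blocking of liver enzyme CYP2C9 beyond about 50% at 5 µM, limit read from the data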
Target sequence (P11712 whole entry, looked up): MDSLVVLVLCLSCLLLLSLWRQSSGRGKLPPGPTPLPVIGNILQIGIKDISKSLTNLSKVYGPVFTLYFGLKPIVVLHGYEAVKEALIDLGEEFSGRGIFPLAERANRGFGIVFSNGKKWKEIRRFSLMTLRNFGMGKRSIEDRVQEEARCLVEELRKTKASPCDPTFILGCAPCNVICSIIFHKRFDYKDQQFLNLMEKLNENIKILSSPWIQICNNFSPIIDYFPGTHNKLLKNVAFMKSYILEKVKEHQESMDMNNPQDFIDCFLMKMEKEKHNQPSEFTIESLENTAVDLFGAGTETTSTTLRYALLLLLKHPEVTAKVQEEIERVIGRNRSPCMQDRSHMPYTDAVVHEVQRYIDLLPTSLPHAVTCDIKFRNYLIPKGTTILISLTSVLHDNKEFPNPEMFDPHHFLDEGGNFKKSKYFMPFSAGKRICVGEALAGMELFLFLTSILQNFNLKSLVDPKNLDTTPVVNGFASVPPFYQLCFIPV
CYP2C9 activ: activators of human CYP2C9 | activation factor at 5 µM | actives 1.4% (n = 96,000) | P11712 | recombinant CYP2C9, luciferin-H conversion, luminescence; stronger effect = higher value; factor 1 = untreated enzyme, 0 = blocked;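 active means activation factor of 2 or more for CYP2C9 at a 5 µM dose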;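 further: 0 = sulfaphenazole-blocked wells and 1 = vehicle-only wells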
CYP2C19 act: increases human CYP2C19 enzyme activity; AID 1025; recombinant CYP2C19, luciferin-H EGE luminescence; stronger effect = higher value; 0 = fully inhibited enzyme, 1 = untreated enzyme; activation factor at 5 µM; 96,000 tested, under 10 active; P33261;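 active means activation factor of at least 2 at 5 µM in the primary screen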;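 further: 0 = wells with 2.5 mM tranylcypromine and 1 = vehicle-only wells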
* = called active by the depositor; . = no result shown. Only some compounds are listed: those with a hit (about 21% of all), similar ones and a draw of the others.

SMILES	MRP reversal	CYP2C19 inhib	MRP1 act	CYP2C9 inh	CYP2C9 activ	CYP2C19 act
O=C(Nc1nc(-c2ccncc2)cs1)c1ccco1	-7	97*	-2	76*	0.2	0
Clc1ccc(CN2CCN(c3ncnc4scc(-c5cccs5)c34)CC2)cc1	-5	84*	-1	29	0.7	0.2
C=CCn1c(SCC(=O)Nc2ccc3c(c2)OCO3)nnc1-c1ccccc1	12	54*	0	52*	0.5	0.5
CCOC(=O)c1cnc2ccc(C(=O)OC)cc2c1NCCc1ccc(OC)c(OC)c1	.	.	-2	.	.	.
O=C(c1cccs1)N1CCn2c1nc1ccccc12	-5	4	0	-12	1.1	1
CCc1cccc(NC(=O)C2CCN(S(=O)(=O)c3cccs3)CC2)c1	24	31	1	-4	1	0.7
O=C1CC(c2ccc(F)cc2)Sc2nc(-c3ccccc3)c(-c3ccccc3)n21 (centres undefined)	.	.	-1	.	.	.
CCOC(=O)C1CSC(CC(=O)Nc2ccc(Cl)cc2)C(=O)N1 (centres undefined)	18	42	1	-102	2*	0.6
CC(C)=C1C2CCC1C1C(=O)N(CCc3ccccc3)C(=O)C21 (centres undefined)	.	.	-1	.	.	.
Cc1nnc(NC(=O)c2ccccc2Br)s1	-5	5	6.0*	55*	0.4	0.9
Cc1cccc(NC(=O)CCC(=O)N/N=C/c2ccncc2)c1	.	.	0	.	.	.
CCOc1ccc(-c2nc(-c3ccc(OC)cc3)no2)cc1OCC	-4	4	1	13	0.9	1
CC1CC(=O)c2cn3c(nc2C1)nc1ccccc13 (centres undefined)	-39	-10	-2	-4	1	1.1
COc1cccc(N/C(N)=N/c2nc(C(F)(F)F)cc(=O)[nH]2)c1	.	.	0	.	.	.
O=C(Nc1ncn[nH]1)c1ccc(Cl)c(S(=O)(=O)N2CCCCCC2)c1	.	1	-2	2	1	1
O=C(CCSc1nc2ccccc2s1)N/N=C/c1c(O)ccc2ccccc12	.	.	0	.	.	.
COc1ccccc1CNC(=O)C(C)NS(=O)(=O)c1ccc(Br)cc1 (centres undefined)	5	.	-3	.	.	.
CC(=O)OCc1c(C(F)(F)F)nn(C)c1Sc1ccccc1	.	90*	-1	16	0.8	0.1
CO/N=C/NC(=O)c1c(OC)ccnc1Oc1ccc(F)cc1	.	4	-2	-1	1	1
COc1ccc(C(c2nnnn2CC2CCCO2)N2CCN(c3ccccc3)CC2)cc1 (centres undefined)	.	-2	-3	14	0.9	1
Cc1ccc(NC(=O)CSc2nnc(-c3cccnc3)n2CCN2CCCCC2)cc1	.	.	-1	.	.	.
Cc1ccc(Sc2ncccc2COC(=O)Nc2c(C)cccc2C)cc1	.	20	-2	27	0.7	0.8
COc1ccc(OCC(=O)Nc2ccc(C)cc2)cc1	8	82*	0	52*	0.5	0.2
Cc1ccc(NC(=O)c2cc(NC(=O)C3CC=CCC3C(=O)O)ccc2N2CCOCC2)cc1Cl (centres undefined)	10	9	-1	61*	0.4	0.9
COC(=O)C1=C(C)Nc2ncnn2C1c1ccc(OC(=O)c2ccccc2)cc1 (centres undefined)	-4	40	-3	-22	1.2	0.6
SMILES	MRP reversal	CYP2C19 inhib	MRP1 act	CYP2C9 inh	CYP2C9 activ	CYP2C19 act
O=C(ONc1ccc(N=NC(=O)c2ccccc2O)cc1)c1ccccc1	-3	84*	-6	71*	0.3	0.2
O=c1c2cnn(-c3ccccc3)c2ncn1Cc1cccc(Cl)c1	16	-10	-1	2	1	1.1
COc1ccc2c(c1)-c1c(ssc1=S)C(C)(C)N2C(=O)CSC1=NCCS1	.	72*	-2	73*	0.3	0.3
CCc1nnc(NC(=O)CSc2nnc(Cc3ccc(OC)cc3)o2)s1	19	13	4	53*	0.5	0.9
CC(=O)N1c2ccc3ccccc3c2C(C)CC12CCCCC2 (centres undefined)	-3	98*	1	94*	0.1	0
Cn1c(SCc2cccc(C(F)(F)F)c2)nnc1-c1ccco1	.	72*	-1	14	0.9	0.3
O=S(=O)(Nc1ccc2ccccc2c1)c1ccccc1	.	.	-3	.	.	.
Cn1cc(C(=O)N/N=C/c2cccs2)c2ccccc21	.	.	-3	.	.	.
NC(=O)c1ccc(N=Cc2ccc([N+](=O)[O-])s2)cc1	.	.	-5	.	.	.
O=c1c(Cc2ccc(Cl)cc2)c(O)ccn1Cc1cccc(Cl)c1	.	0	-3	22	0.8	1
Cc1ccc(-n2c(SCC(=O)NCCN3C(=O)CSC3=O)nnc2-c2ccccc2)cc1	.	.	-3	.	.	.
CCOC(=O)c1c(C)[nH]c(C(=O)COC(=O)c2ccncc2)c1C	5	16	-2	92*	0.1	0.8
CCCOc1ccc2c3c(c(=O)oc2c1)CCCC3	.	59*	2	33	0.7	0.4
CSc1ncc(Cl)c(C(=O)Nc2nnc(SC/C=C/c3ccccc3)s2)n1	3	80*	0	99*	0	0.2
Cc1cc([N+](=O)[O-])ccc1NC(=S)NC(=O)C(c1ccccc1)c1ccccc1	-10	22	3	66*	0.3	0.8
Cc1ccc2c(c1)N(CCC(=O)NCC1COc3ccccc3O1)C(=O)CO2 (centres undefined)	3	76*	0	35	0.6	0.2
Cc1noc(C)c1S(=O)(=O)N(CC(=O)NCc1ccc2c(c1)OCO2)c1ccc(C(C)C)cc1	-22	63*	-3	14	0.9	0.4
Cc1oncc1C(=S)Nc1ccccc1	-5	35	0	16	0.8	0.6
CCOC(=O)C(=O)c1csc(NC(=O)COc2ccc(N(C)S(=O)(=O)c3ccc(F)cc3)cc2)n1	-4	57*	0	59*	0.4	0.4
Cc1nn(Cc2cccc(F)c2)c(C)c1NC(=O)c1ccc(COc2ccccc2Cl)cc1	.	46	4	65*	0.3	0.5
CN1CCN(C(=O)c2ccc(CSc3nc4ccncc4n3Cc3ccc(F)cc3)cc2)CC1	.	.	-1	.	.	.
Cc1c(NC(=O)c2ccc3c(c2)OCO3)cccc1-c1nc2ccccc2o1	.	50	-1	69*	0.3	0.5
COc1ccc(N(C(=O)Cc2cccs2)C(C(=O)NC2CCCCC2)c2cccn2C)cc1OC (centres undefined)	2	.	-3	.	.	.
O=[N+]([O-])c1cc2oc3c(c2c(C=NCc2ccncc2)c1O)CCCC3	.	.	-2	.	.	.
Clc1ccccc1Cn1nnc2c(NCC3CC3)ncnc21	10	51*	0	-239	3.4*	0.5
Cc1cccc(-c2ccc(C=Nc3c(C)n(C)n(-c4ccccc4)c3=O)o2)c1	7	16	2	19	0.8	0.8
CCN(CC)CCCN1C(=O)C(O)=C(C(=O)c2ccc(C)o2)C1c1ccco1 (centres undefined)	12	.	.	.	.	.
CCOc1ccc(S(=O)(=O)N(C)CCO)cc1-c1nc2c(C(C)(C)C)nn(C)c2c(=O)[nH]1	24	64*	-2	67*	0.3	0.4
CCc1nnc(NC(=O)CSc2ncc(-c3ccccc3)[nH]2)s1	.	25	1	66*	0.3	0.7
C=CCn1c(SCC(=O)Nc2cc(C)ccc2OC)nnc1-c1ccco1	8	98*	1	43	0.6	0
